Results: the supplement of paper PMC10849652
Targets with a hit are over-represented here; the source holds about 7,900 in all. About 0.6% of all pairs of compound and target were hits.

Assays:
Assay in all cases: log2 fold change, soluble protein after heating vs DMSO (PISA); higher = thermal stabilisation; K562 cells, 10 uM, 30 min; active = over 0.2 and 3.5 SD of the protein, either way, in both replicates (recomputed)
bafetinib = compound: Cc1ccc(NC(=O)c2ccc(CN3CC[C@H](N(C)C)C3)c(C(F)(F)F)c2)cc1Nc1nccc(-c2cncnc2)n1 [bafetinib]
Procedure, shortened: (§1)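 K562 cells at 2×10^6 cells/mL were treated with 10 μM compound for 30 min. Aliquots were heated for 3 min across 48°C-58°C, pooled, and extracted in PBS with 0.5% NP-40 at 4°C; soluble protein was the supernatant after 21,000xg for 90 min. Soluble protein was quantified by TMTpro 16plex LC-MS/MS with channel sums equalised, and reported as log2 fold change in thermal stability against DMSO controls, with values from duplicates.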

[1] = compound: Cc1cccc(CC(=O)N2CCc3c2ccc(-c2cn(C)c4ncnc(N)c24)c3F)n1
Procedure, shortened: as §1

nilotinib = compound: Cc1cn(-c2cc(NC(=O)c3ccc(C)c(Nc4nccc(-c5cccnc5)n4)c3)cc(C(F)(F)F)c2)cn1 [nilotinib]
Procedure, shortened: as §1

[2] = compound: Cc1nc(Nc2n[nH]c3c2CN(C(=O)N[C@H](CN(C)C)c2ccccc2)C3(C)C)c2sccc2n1
Procedure, shortened: as §1

dasatinib = compound: Cc1nc(Nc2ncc(C(=O)Nc3c(C)cccc3Cl)s2)cc(N2CCN(CCO)CC2)n1 [dasatinib]
Procedure, shortened: as §1

[3] = compound: Cc1ncc(-c2ccnc(Nc3ccc(S(C)(=O)=O)cc3)n2)n1C(C)C
Procedure, shortened: as §1

[4] = compound: Cn1cc(-c2ccc3c(c2)CCN3C(=O)Cc2cccc(C(F)(F)F)c2)c2c(N)ncnc21
Procedure, shortened: as §1

[5] = compound: Cn1cc(-c2ccc3nnc(C(F)(F)c4ccc5ncccc5c4)n3n2)cn1
Procedure, shortened: as §1

tipifarnib = compound: Cn1cncc1[C@@](N)(c1ccc(Cl)cc1)c1ccc2c(c1)c(-c1cccc(Cl)c1)cc(=O)n2C [tipifarnib]
Procedure, shortened: as §1

mubritinib = compound: FC(F)(F)c1ccc(/C=C/c2nc(COc3ccc(CCCCn4ccnn4)cc3)co2)cc1 [mubritinib]
Procedure, shortened: as §1

[6] = compound: NC(=O)Nc1cc(-c2cccc(F)c2)sc1C(=O)N[C@H]1CCCNC1
Procedure, shortened: as §1

[7] = compound: NC(=O)c1cnc(N[C@@H]2CCCC[C@@H]2N)nc1Nc1cccc(-n2nccn2)c1
Procedure, shortened: as §1

[8] = compound: NC1(c2ccc(-c3nc4ccn5c(=O)[nH]nc5c4cc3-c3ccccc3)cc2)CCC1
Procedure, shortened: as §1

[9] = compound: NCC(=O)Nc1ccc(-n2nc(C(F)(F)F)cc2-c2ccc3c(ccc4ccccc43)c2)cc1
Procedure, shortened: as §1

entinostat = compound: Nc1ccccc1NC(=O)c1ccc(CNC(=O)OCc2cccnc2)cc1 [entinostat]
Procedure, shortened: as §1

vorinostat = compound: O=C(CCCCCCC(=O)Nc1ccccc1)NO [vorinostat]
Procedure, shortened: as §1

citarinostat = compound: O=C(CCCCCCNC(=O)c1cnc(N(c2ccccc2)c2ccccc2Cl)nc1)NO [citarinostat]
Procedure, shortened: as §1

silmitasertib = compound: O=C(O)c1ccc2c(c1)nc(Nc1cccc(Cl)c1)c1ccncc12 [silmitasertib]
Procedure, shortened: as §1

[10] = compound: O=C1NC(=O)C(c2cnc3ccccn23)=C1c1cn2c3c(cc(F)cc13)CN(C(=O)N1CCCCC1)CC2
Procedure, shortened: as §1

[11] = compound: c1cc(OCCN2CCCCC2)cc(-c2n[nH]c3ccc(-c4nnc[nH]4)cc23)c1
Procedure, shortened: as §1

Measured: log2 fold change

RGS10 (UniProt O43665)
Sequence of UniProt O43665 (O43665 whole entry, looked up): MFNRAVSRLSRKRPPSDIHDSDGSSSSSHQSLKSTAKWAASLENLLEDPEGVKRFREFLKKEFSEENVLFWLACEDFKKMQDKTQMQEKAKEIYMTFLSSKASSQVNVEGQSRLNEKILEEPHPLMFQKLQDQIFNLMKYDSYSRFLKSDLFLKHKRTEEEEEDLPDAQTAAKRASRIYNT
inactive: bafetinib -0.08 | [1] 0.032 | nilotinib -0.057 | [2] 0.002 | dasatinib -0.034 | [3] 0.009 | [4] 0.126 | [5] -0.031 | tipifarnib -0.043 | mubritinib -0.019 | [6] 0.077 | [7] 0.068 | [8] -0.037 | [9] 0.11 | entinostat 0.038 | vorinostat 0.054 | citarinostat 0.087 | silmitasertib 0.01 | [10] -0.057 | [11] 0.033

SLBP (UniProt Q14493)
Sequence of UniProt Q14493 (Q14493 whole entry, looked up): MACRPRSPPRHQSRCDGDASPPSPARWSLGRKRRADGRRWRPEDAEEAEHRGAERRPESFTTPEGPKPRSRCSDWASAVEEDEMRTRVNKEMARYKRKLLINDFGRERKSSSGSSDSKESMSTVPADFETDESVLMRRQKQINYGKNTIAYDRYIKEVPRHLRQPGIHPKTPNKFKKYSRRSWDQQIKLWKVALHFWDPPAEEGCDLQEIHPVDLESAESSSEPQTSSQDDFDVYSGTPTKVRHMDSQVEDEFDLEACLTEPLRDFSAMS
inactive: bafetinib 0.11 | [1] -0.017 | nilotinib -0.05 | [2] -0.093 | dasatinib 0.031 | [4] -0.042 | [5] -0.033 | tipifarnib 0 | mubritinib -0.023 | [6] 0.043 | [7] 0.051 | [8] -0.028 | [9] -0.005 | entinostat 0.018 | vorinostat 0.085 | citarinostat 0.035 | silmitasertib 0.007 | [10] 0.064 | [11] 0.035
active: [3] -0.423

SCCPDH (UniProt Q8NBX0)
active: tipifarnib 0.419
inactive: bafetinib 0.161 | [1] -0.046 | nilotinib 0.189 | [2] 0.019 | dasatinib 0.008 | [3] 0.174 | [4] 0.273 | [5] -0.074 | mubritinib 0.104 | [6] -0.113 | [7] -0.056 | [8] 0.045 | [9] -0.024 | entinostat -0.071 | vorinostat 0.062 | citarinostat 0.199 | silmitasertib -0.004 | [10] 0.123 | [11] 0.33

SASH1 (UniProt O94885)
Sequence of UniProt O94885 (O94885 whole entry, looked up): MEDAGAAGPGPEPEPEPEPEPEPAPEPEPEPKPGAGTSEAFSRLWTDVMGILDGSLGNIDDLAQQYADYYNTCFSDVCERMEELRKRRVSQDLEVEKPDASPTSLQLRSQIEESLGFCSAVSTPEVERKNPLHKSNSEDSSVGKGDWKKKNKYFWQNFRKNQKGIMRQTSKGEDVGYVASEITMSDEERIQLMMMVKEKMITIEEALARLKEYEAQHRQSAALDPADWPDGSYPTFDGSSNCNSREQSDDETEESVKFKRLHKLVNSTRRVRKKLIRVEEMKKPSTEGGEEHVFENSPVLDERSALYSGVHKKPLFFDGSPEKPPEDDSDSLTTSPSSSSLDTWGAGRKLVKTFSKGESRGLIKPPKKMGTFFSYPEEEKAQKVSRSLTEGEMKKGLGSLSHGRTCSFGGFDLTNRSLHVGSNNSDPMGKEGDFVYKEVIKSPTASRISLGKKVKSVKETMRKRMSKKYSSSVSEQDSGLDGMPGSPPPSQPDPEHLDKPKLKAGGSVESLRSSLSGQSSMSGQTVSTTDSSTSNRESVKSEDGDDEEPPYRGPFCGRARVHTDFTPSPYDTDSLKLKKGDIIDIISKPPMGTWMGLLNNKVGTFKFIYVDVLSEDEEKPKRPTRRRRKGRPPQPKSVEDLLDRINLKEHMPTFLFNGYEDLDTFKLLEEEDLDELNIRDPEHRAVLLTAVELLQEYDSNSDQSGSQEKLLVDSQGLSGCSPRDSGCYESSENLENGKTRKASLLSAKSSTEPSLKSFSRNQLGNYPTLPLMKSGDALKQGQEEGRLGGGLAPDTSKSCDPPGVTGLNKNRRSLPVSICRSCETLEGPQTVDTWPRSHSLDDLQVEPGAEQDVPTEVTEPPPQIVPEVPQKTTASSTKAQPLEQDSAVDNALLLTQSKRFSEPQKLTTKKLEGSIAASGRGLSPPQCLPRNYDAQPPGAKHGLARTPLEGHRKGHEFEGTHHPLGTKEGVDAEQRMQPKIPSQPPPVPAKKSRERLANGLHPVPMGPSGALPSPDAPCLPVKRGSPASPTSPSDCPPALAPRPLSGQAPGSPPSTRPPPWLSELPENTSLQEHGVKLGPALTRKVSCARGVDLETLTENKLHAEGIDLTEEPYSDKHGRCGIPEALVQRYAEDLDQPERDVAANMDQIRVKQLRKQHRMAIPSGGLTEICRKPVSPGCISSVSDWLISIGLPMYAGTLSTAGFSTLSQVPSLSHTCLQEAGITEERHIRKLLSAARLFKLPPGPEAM
inactive: bafetinib -0.052 | [1] -0.006 | nilotinib -0.079 | [2] -0.071 | dasatinib -0.046 | [3] 0.034 | [4] 0.011 | [5] 0.073 | tipifarnib 0.025 | mubritinib 0.032 | [6] -0.08 | [7] -0.06 | [8] -0.053 | [9] -0.147 | entinostat 0.035 | vorinostat 0.077 | citarinostat 0.167 | silmitasertib 0.033 | [10] 0.008 | [11] -0.218

SDCBP (UniProt O00560)
Sequence of UniProt O00560 (O00560 whole entry, looked up): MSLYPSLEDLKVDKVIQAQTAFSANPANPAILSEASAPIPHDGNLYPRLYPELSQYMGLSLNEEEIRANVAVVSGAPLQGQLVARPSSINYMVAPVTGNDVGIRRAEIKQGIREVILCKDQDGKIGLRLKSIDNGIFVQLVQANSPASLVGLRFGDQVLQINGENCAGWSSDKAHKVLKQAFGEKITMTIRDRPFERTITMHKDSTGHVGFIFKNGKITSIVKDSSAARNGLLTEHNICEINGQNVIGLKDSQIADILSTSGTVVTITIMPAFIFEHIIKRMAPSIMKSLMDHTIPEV
inactive: bafetinib -0.229 | [1] 0.038 | nilotinib 0.015 | [2] -0.021 | dasatinib -0.12 | [3] 0 | [4] -0.076 | [5] -0.058 | tipifarnib 0.018 | mubritinib 0.025 | [6] -0.027 | [7] -0.017 | [8] -0.207 | [9] -0.189 | entinostat 0.007 | vorinostat 0.063 | citarinostat -0.014 | silmitasertib 0.073 | [10] 0.028 | [11] -0.08

ROCK2 (UniProt O75116)
Sequence of UniProt O75116 (O75116 whole entry, looked up): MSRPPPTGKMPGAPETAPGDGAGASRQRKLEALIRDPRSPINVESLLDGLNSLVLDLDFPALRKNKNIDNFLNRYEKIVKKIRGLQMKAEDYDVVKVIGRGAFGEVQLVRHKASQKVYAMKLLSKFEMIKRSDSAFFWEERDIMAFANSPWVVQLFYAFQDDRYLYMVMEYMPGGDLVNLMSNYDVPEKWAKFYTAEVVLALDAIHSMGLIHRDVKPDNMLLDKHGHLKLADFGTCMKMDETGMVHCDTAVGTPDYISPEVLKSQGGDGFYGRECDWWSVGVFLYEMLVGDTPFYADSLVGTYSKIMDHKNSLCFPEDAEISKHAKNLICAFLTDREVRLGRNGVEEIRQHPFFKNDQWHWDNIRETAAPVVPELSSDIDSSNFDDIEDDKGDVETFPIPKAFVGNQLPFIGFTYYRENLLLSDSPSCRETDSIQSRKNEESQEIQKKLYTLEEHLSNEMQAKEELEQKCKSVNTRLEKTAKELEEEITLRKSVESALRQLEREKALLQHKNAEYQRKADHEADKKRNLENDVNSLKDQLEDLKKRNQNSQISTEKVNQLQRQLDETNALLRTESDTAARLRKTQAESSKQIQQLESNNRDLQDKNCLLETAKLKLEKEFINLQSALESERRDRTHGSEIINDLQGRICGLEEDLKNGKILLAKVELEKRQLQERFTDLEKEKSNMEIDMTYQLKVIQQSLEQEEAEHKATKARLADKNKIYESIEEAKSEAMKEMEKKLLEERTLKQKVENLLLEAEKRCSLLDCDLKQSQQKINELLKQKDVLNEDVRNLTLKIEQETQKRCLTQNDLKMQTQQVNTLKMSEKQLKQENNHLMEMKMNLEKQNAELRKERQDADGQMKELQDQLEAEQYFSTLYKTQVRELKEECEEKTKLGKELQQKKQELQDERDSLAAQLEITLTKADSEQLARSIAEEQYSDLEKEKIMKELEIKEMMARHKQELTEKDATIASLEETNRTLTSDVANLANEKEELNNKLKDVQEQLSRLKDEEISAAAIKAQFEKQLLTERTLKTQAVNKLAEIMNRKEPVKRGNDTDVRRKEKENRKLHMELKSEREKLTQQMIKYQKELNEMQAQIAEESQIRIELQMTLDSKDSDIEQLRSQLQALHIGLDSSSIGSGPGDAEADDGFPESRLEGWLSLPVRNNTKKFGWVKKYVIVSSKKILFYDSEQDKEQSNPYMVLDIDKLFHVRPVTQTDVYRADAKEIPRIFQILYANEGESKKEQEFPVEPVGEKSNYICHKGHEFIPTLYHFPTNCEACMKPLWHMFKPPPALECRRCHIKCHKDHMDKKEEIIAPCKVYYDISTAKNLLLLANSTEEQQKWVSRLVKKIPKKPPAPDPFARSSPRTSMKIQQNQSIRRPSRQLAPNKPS
inactive: bafetinib -0.033 | [1] -0.006 | nilotinib -0.05 | [2] -0.202 | dasatinib -0.064 | [3] 0.009 | [4] -0.091 | [5] 0.014 | tipifarnib -0.008 | mubritinib 0.013 | [6] 0.043 | [7] -0.044 | [8] -0.106 | [9] -0.017 | entinostat 0.031 | vorinostat 0.08 | citarinostat 0.013 | silmitasertib 0.096 | [10] 0.017 | [11] 0.06

RBM27 (UniProt Q9P2N5)
inactive: bafetinib 0.007 | [1] 0.078 | nilotinib 0.019 | dasatinib -0.07 | [3] -0.07 | [4] 0.053 | [5] 0.041 | tipifarnib -0.005 | mubritinib 0.023 | [6] -0.151 | [7] -0.015 | [8] -0.058 | [9] -0.042 | entinostat 0.044 | vorinostat 0.125 | citarinostat 0.04 | silmitasertib -0.078 | [10] -0.056 | [11] -0.064
active: [2] -0.91

SETD3 (UniProt Q86TU7)
Sequence of UniProt Q86TU7 (Q86TU7 whole entry, looked up): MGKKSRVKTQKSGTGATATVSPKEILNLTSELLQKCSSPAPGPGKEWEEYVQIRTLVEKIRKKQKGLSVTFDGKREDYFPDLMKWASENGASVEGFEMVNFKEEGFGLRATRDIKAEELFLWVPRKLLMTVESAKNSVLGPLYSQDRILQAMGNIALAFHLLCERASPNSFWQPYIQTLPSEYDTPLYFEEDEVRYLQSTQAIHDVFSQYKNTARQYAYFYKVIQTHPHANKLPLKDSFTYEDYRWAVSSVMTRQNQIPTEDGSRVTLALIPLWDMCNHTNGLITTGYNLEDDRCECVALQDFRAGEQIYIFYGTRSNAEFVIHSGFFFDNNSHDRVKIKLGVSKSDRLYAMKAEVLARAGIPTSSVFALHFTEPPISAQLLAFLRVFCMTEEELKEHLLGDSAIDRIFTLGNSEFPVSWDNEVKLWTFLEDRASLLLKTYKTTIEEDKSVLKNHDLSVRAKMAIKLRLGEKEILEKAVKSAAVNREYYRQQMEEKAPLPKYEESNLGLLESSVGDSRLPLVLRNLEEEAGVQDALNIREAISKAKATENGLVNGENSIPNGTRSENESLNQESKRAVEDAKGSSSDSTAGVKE
inactive: bafetinib -0.015 | [1] -0.005 | nilotinib 0.002 | [2] -0.009 | dasatinib 0.006 | [3] -0.023 | [4] 0.033 | [5] 0.031 | tipifarnib 0.029 | mubritinib 0.052 | [6] -0.007 | [7] -0.019 | [8] -0.045 | [9] -0.002 | entinostat -0.02 | vorinostat -0.035 | citarinostat -0.015 | silmitasertib 0.007 | [10] -0.022 | [11] 0.031

RAB5C isoform 2 (UniProt P51148)
Sequence of UniProt P51148 (P51148 whole entry, looked up): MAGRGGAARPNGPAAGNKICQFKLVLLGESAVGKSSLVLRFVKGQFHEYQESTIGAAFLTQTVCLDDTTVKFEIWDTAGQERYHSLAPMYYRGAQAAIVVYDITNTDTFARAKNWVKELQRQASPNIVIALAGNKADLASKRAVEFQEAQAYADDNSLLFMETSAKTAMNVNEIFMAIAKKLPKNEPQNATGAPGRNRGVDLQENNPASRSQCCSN
inactive: bafetinib -0.005 | [1] -0.021 | nilotinib 0.019 | [2] -0.019 | dasatinib 0.014 | [3] -0.003 | [4] 0.043 | [5] -0.027 | tipifarnib 0.006 | mubritinib 0.031 | [6] 0.092 | [7] 0.041 | [8] 0.017 | [9] 0.051 | entinostat 0.007 | vorinostat -0.001 | citarinostat -0.004 | silmitasertib -0.009 | [10] 0.049 | [11] -0.028

RALY (UniProt Q9UKM9)
Sequence of UniProt Q9UKM9 (Q9UKM9 whole entry, looked up): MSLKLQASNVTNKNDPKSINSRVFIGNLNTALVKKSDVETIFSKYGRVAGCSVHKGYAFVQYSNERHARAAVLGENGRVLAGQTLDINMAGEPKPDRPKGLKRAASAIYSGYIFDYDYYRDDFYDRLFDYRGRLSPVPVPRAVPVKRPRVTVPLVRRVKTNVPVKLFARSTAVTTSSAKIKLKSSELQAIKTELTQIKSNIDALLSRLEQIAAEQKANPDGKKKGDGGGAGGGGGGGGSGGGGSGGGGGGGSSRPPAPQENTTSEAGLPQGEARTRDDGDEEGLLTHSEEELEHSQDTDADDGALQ
inactive: bafetinib 0.077 | [1] -0.069 | nilotinib -0.029 | [2] 0.051 | dasatinib 0.249 | [3] -0.151 | [4] -0.596 | [5] -0.011 | tipifarnib -0.118 | mubritinib -0.257 | [6] -0.039 | [7] 0.071 | [8] 0.353 | [9] 0.026 | entinostat -0.02 | vorinostat -0.105 | citarinostat -0.064 | silmitasertib 0.128 | [10] 0.072 | [11] -0.106

RIOK3 (UniProt O14730)
inactive: bafetinib -0.004 | [1] -0.02 | nilotinib -0.017 | [2] 0.06 | dasatinib 0.053 | [3] -0.01 | [4] 0.018 | [5] -0.005 | tipifarnib 0.002 | mubritinib 0.017 | [6] 0.047 | [7] -0.005 | [8] -0.061 | [9] 0.015 | entinostat -0.005 | vorinostat 0.043 | citarinostat 0.036 | silmitasertib -0.011 | [10] 0.057 | [11] -0.046

RCOR1 (UniProt Q9UKL0)
inactive: bafetinib 0.011 | [1] 0.021 | nilotinib -0.034 | [2] -0.107 | dasatinib -0.063 | [3] -0.062 | [4] -0.005 | [5] 0.033 | tipifarnib -0.087 | mubritinib 0.07 | [6] 0.035 | [7] -0.104 | [8] -0.03 | [9] -0.133 | entinostat 0.189 | vorinostat 0.082 | citarinostat 0.007 | silmitasertib 0.016 | [10] -0.043 | [11] -0.103

RHOA (UniProt P61586)
inactive: bafetinib -0.149 | [1] -0.051 | nilotinib 0.154 | [2] 0.001 | dasatinib 0.001 | [3] 0.014 | [4] 0.04 | [5] 0.012 | tipifarnib 0 | mubritinib 0.029 | [6] -0.01 | [7] 0.036 | [8] 0.204 | [9] 0.123 | entinostat -0.019 | vorinostat -0.16 | citarinostat -0.047 | silmitasertib -0.136 | [10] -0.057 | [11] 0.104

SEC23A (UniProt Q15436)
inactive: bafetinib -0.011 | [1] 0.024 | nilotinib -0.012 | [2] 0.014 | dasatinib -0.07 | [3] -0.009 | [4] -0.018 | [5] -0.052 | tipifarnib -0.013 | mubritinib -0.002 | [6] -0.004 | [7] 0.064 | [8] -0.066 | [9] -0.015 | entinostat -0.035 | vorinostat -0.02 | citarinostat -0.044 | silmitasertib 0.011 | [10] 0.024 | [11] -0.097

SERPINA7 (UniProt P05543)
Sequence of UniProt P05543 (P05543 whole entry, looked up): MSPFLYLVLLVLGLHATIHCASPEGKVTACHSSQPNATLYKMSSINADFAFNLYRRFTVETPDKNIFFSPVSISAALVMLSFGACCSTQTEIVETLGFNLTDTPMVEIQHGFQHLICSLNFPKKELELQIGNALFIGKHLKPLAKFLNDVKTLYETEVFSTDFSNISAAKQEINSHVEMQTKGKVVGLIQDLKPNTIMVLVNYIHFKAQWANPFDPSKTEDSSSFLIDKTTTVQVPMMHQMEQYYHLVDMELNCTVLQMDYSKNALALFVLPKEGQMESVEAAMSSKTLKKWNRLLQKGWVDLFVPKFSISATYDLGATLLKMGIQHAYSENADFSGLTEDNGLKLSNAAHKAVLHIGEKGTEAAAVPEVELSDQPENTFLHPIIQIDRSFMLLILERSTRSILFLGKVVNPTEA
inactive: bafetinib -0.191 | [1] -0.152 | nilotinib 0.05 | [2] 0.115 | dasatinib 0.098 | [3] 0.392 | [4] 0.238 | [5] 0.001 | tipifarnib 0.104 | mubritinib -0.247 | [6] -0.062 | [7] 0.132 | [8] 0.234 | [9] -0.075 | entinostat -0.084 | vorinostat -0.164 | citarinostat -0.011 | silmitasertib 0.091 | [10] 0.089 | [11] 0.367
